# Compound activity from PubChem.
# The list is not random: actives were taken first. Their share in the collection is about 1.5%.
# S1P4 antagonist: blocks the human S1P4 receptor; O95977; AID 1510; inhibition, % at 4.98 µM; actives 0.26% (n = 220,000); S1P4-expressing cells, antagonist mode, reporter read-out; in the data active = inhibition above about 29%;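 note: 0% = wells stimulated with agonist and 100% = vehicle wells without agonist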
# Target sequence (O95977 whole entry, looked up): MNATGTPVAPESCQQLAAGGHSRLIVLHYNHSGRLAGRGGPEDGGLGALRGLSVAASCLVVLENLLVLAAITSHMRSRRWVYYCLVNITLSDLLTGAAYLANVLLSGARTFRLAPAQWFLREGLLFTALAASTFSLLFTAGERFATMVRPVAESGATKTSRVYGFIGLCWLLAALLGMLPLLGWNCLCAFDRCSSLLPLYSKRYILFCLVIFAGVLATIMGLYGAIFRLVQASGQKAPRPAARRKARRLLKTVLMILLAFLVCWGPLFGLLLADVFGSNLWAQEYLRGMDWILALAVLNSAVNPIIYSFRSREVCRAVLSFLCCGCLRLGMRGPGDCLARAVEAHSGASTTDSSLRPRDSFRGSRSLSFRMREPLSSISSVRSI
# INS promoter inh: TRM-6 insulin promoter activity inhibition; TRM-6 cells (human fetal islet line), insulin promoter-eGFP reporter, imaging; reporter expression induced with tamoxifen; inhibition, % at 2 µM; actives 0.9% (n = 130,000);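 active = inhibition above the mean plus 3 SD, with well images judged a real hit on visual review, cut at about 60% in these data, passing the limit was not always enough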
# Insulin prom up: MIN6 insulin promoter up-regulation. AID 1625. MIN6 insulin promoter-GFP reporter, high-content imaging; stronger effect = higher value. actives 0.3% (n = 190,000). z-score at 5 µM;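 active = z-score above 3 at 5 µM with at least 500 cells counted in the well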
# Hsp70 activator: transcriptional activators of Hsp70; actives 0.04% (n = 200,000); HeLa Hsp70 promoter luciferase reporter, luminescence; scaled: vehicle 0, proteasome-inhibitor control 100%; activation, % at 10 µM;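 active = activation above the mean across all tested compounds plus 3 SD, cutoff set per campaign, cut at about 5.5% in these data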;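 note: 100% = MG132 at 30 µM as the positive control and 0% = DMSO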
# S1P4 ag: activates the human S1P4 receptor; O95977; S1P4-expressing cell line, agonist reporter assay; activation, % at 4.98 µM; actives 0.35% (n = 220,000); AID 1509; in the data active = activation above about 11%;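 note: 0% = DMSO vehicle and 100% = reference agonist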
# S1P3 antag: antagonists of human S1P3 receptor. Q99500. CHO S1P3 NFAT-BLA reporter, FRET fluorescence, antagonist mode. inhibition, % at 4.98 µM. actives 0.27% (n = 170,000);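 active = inhibition above the plate cutoff, the mean inhibition of test wells on that plate plus 3 SD, cut at about 28% in these data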;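 note: cells challenged with S1P at its EC80 of 0.8 µM; blue over green emission ratio from cleaved BLA substrate after 4 h stimulation; 0% = S1P-stimulated wells and 100% = unstimulated DMSO-only wells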
# S1P4 ag conf: human S1P4 agonism, confirmation | actives 7% (n = 740) | shares compounds with S1P4 ag | activation, % at 4.98 µM | S1P4 agonist cell-based reporter assay; in the data active = activation above about 12%;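 note: 0% = vehicle and 100% = full reference agonist response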
# S1P1 agonist: human S1P1 agonism as S1P4 agonist counter-screen; shares compounds with S1P4 ag; S1P1 agonist cell-based assay, activation; activation, % at 4.98 µM; actives 4% (n = 740); in the data active = activation above about 21%;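 note: 0% = vehicle wells and 100% = reference agonist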
# * marks the source's active call; other numbers are inactive results; / = no result shown.
SMILES,S1P4 antagonist,INS promoter inh,Insulin prom up,Hsp70 activator,S1P4 ag,S1P3 antag,S1P4 ag conf,S1P1 agonist
CCN(CC)c1nc2c(c(=O)n(C)c(=O)n2C)n1CC(=O)c1ccccc1,-24.0,/,-0.13,/,0.5,4.8,/,/
COc1ccc(NC(=S)c2ccncc2)cc1,-23.8,41.4,0.43,-0.4,18.7*,2.8,-2.2,-6.1
Cc1onc(-c2ccccc2Cl)c1C(=O)Nc1ccc(-c2cn3cccnc3n2)cc1,-7.2,-54.5,0.31,-0.2,1.8,/,/,/
O=C(N/N=C/c1cn(-c2cccs2)nc1-c1ccccc1)c1ccccc1Br,0.8,/,-0.33,-0.1,11.0*,9.5,-2.0,1.5
COc1ccc(C(=O)OC(C)C(=O)Nc2cc(C(F)(F)F)ccc2Cl)c(OC)c1OC (stereo not given),-6.6,/,0.27,-0.3,4.0,2.9,/,/
COc1ccc(NC(=O)CSc2nc(N)c3cc4c(nc3n2)CCCC4)cc1,-20.8,/,-0.16,-0.3,11.0*,-4.3,-1.9,-6.2
C(=C\c1nccc2c1[nH]c1ccccc12)/c1ccccc1,0.6,/,-0.09,/,11.2*,4.3,0.6,5.4
O=C(CN1CCN(c2ccc([N+](=O)[O-])cc2)CC1)Nc1ccccn1,-3.7,38.5,-0.47,-0.3,-0.6,-10.0,/,/
COc1ccc(/C=C(/NC(=O)c2ccccc2)c2nc3ccc(Cl)cc3[nH]2)cc1OC,-12.6,-25.0,-0.33,-0.4,-1.3,3.1,/,/
Fc1ccc(-c2nnc3ccccn23)cc1,1.2,9.5,0.46,0.0,29.3*,-5.4,-2.0,1.9
COc1ccc2c(c1OC)C(=O)OC2Nc1nc(-c2ccc([N+](=O)[O-])cc2)cs1 (stereo not given),10.4,/,-0.26,/,-1.2,1.5,/,/
CCCc1ccc(OCC(=O)Nc2cc(S(=O)(=O)CC)ccc2O)cc1,-20.2,/,0.13,0.0,12.4*,2.4,-0.8,2.0
CCCC(=O)Nc1ccc(C(=O)n2ccc(C)n2)cc1,1.7,/,1.25,-0.3,2.2,-10.4,/,/
CSc1ccc(NC(=O)Nc2cccn(Cc3ccccc3)c2=O)cc1,-24.4,33.3,-5.72,-0.3,33.5*,10.6,-1.0,6.0
O=C(CN1CCCCC1)Nc1scc2c1c(=O)oc1ccccc12,-1.8,/,-0.4,/,-0.4,-0.7,/,/
Cc1nn(-c2ccccc2)c(Cl)c1/C=N/NS(=O)(=O)c1ccc(Br)cc1,2.3,69.2*,-0.27,0.1,51.5*,-13.1,-2.5,-6.2
CCc1ccc(OC2=NS(=O)(=O)c3ccccc32)cc1,-8.0,20.0,0.47,-0.1,13.8*,-12.9,-1.9,-5.6
CCCCOC(=O)CCCN1C(=O)/C(=C2\SC(=S)N(CCCC(=O)OCCCC)C2=O)SC1=S,-1.5,/,-0.5,/,1.1,2.5,/,/
COc1ccc(F)cc1S(=O)(=O)n1nnc2ccccc21,-4.8,-59.0,0.57,-0.2,73.6*,-23.2,-1.2,0.7
CC(C)(C)c1cc(-c2ccccc2)n[nH]1,-19.7,/,-0.31,/,2.4,-13.0,/,/
COCCNC(=S)Nc1ccc(Cl)c(Cl)c1,5.3,5.9,-0.33,-0.3,-0.7,11.9,/,/
C/C(=N\Nc1ccc(F)cc1F)c1ccc(Br)s1,-17.3,/,-0.75,0.0,0.1,-3.3,/,/
O=C(COc1ccc(-c2nnco2)cc1)N1CCN(S(=O)(=O)c2ccc3ccccc3c2)CC1,-4.9,-8.3,/,-0.1,0.0,-8.2,/,/
CC(=O)Nc1ccc(S(=O)(=O)Nc2cccc(-c3csc(C)n3)c2)cc1,0.7,/,/,0.1,-0.2,7.4,/,/
CC(C)(C)c1ccc(C(=O)NCC(=O)OCc2ccc([N+](=O)[O-])cc2)cc1,-9.0,/,0.13,-0.3,14.1*,-3.9,-1.8,-6.8
O=S(=O)(CCc1nc2ccccc2o1)c1ccc2ccccc2c1,1.7,28.6,0.48,0.1,-1.9,/,/,/
CC(C)C[C@H](NC(=O)c1nc[nH]c1C(=O)NCc1ccccc1)C(=O)OCc1ccccc1,-21.0,/,-0.17,-0.2,20.5*,-11.1,25.9*,0.0
CCOc1ccc(-n2c(=O)c3sccc3n(Cc3ccc(C)cc3)c2=O)cc1,-19.6,/,-0.42,-0.2,1.1,-20.9,/,/
